# Laboratory results as given in the supplement of paper PMC7366291.
# Where a name gives a salt, the structure may show the parent alone.
# Test system: Danio rerio Tg(wt1b:EGFP) embryo, pronephros
# Experiment: fraction of imaged embryos annotated as normal kidney; higher = less nephrotoxic; extreme values may be limits of the assay
# Conditions: 25 µM; exposure: 24-48 hpf
# How it was run: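 Embryos of the Tg(wt1b:EGFP) zebrafish line were dechorionated and held in 12-well plates with 25 μM compound in 0.5% DMSO and 5 mM HEPES-buffered E3 containing 0.003% PTU, from 24 to 48 hpf at 28.5°C. Larvae were then anaesthetised with tricaine, set dorsal side up in agarose-filled 96-well plates, and their pronephroi imaged by widefield fluorescence at 470 nm over 10 z-slices. Each value is the fraction of embryos per treatment placed in the normal-kidney category after manual annotation of maximum projections.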
row,SMILES,fraction of imaged embryos annotated as normal kidney
1,O=C(O)c1cc(/N=N/c2ccc(S(=O)(=O)Nc3ccccn3)cc2)ccc1O [Sulfasalazine],0.917
2,CN[C@@H]1[C@H](O)[C@H](NC)[C@H]2O[C@@]3(O)C(=O)C[C@@H](C)O[C@H]3O[C@@H]2[C@H]1O [Spectinomycin dihydrochloride],0.909
3,CCCC(=O)Nc1ncnc2c1ncn2[C@@H]1O[C@@H]2COP(=O)(O)O[C@H]2[C@H]1OC(=O)CCC [Bucladesine sodium salt],0.917
4,CN(C/C=C/C#CC(C)(C)C)Cc1cccc2ccccc12 [Terbinafine],1
5,Cc1ccc(S(=O)(=O)NC(=O)NN2CC3CCCC3C2)cc1 (configuration not stated) [Gliclazide],0.917
6,COc1nc(N)nc2c1ncn2[C@@H]1O[C@H](CO)[C@@H](O)[C@@H]1O [Nelarabine],0.727
7,"CC(C)NCC(O)c1cc(O)cc(O)c1 (configuration not stated) [Metaproterenol sulfate, orciprenaline sulfate]",0.909
8,C[N+]1(C)CCC(OC(=O)C(O)(c2ccccc2)C2CCCC2)C1 (configuration not stated) [Glycopyrrolate],0.583
9,CCCCC1C(=O)N(c2ccccc2)N(c2ccc(O)cc2)C1=O (configuration not stated) [Oxyphenbutazone],1
10,CCCCOc1ccc(C(=O)CCN2CCCCC2)cc1 [Dyclonine hydrochloride],0.833
11,"Cc1cn([C@H]2C[C@H](N=[N+]=[N-])[C@@H](CO)O2)c(=O)[nH]c1=O [Zidovudine, AZT]",1
12,COC(=O)Nc1nc2cc(C(=O)c3ccc(F)cc3)ccc2[nH]1 [Flubendazol],0.833
